Compounds with a hit are over-represented: about 5.2% of the library has one in this group of screens.
PLK1 PBD block: PLK1 (human) polo-box domain binding inhibition. P53350. Plk1 PBD binding of FITC phosphopeptide, fluorescence polarization. Potency, µM, hits mostly inhibitors. hit rate 2.8% among 360,000. AID 720504; also: series mostly up to about 57 µM; nearly all actives have a fitted effect of over 65% in size
IDH1 R132H inh: blocks human mutant IDH1 R132H enzyme | IDH1-R132H enzyme, NADPH consumption, diaphorase/resazurin fluorescence | Potency, µM (titrated, usually from 76.6 µM), hits mostly inhibitors | hit rate 0.093% among 390,000; also: nearly all actives have a fitted effect of over 65% in size
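IDH1-R132H (0.5 ug/mL) preincubated 30 min with compound, then NADPH (0.016 mM) and alpha-KG (2 mM) added; 80 min at RT, pH 7.5. Remaining NADPH coupled via diaphorase/resazurin to fluorescence (540/590 nm); concentration-response curves normalized to no-enzyme control.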
rTrxR1 inhibitor: inhibitors of rat thioredoxin reductase 1. Potency, µM (titrated, usually from 114 µM), most hits filed as inhibitors. hit rate 1% among 390,000. recombinant rTrxR1, NADPH fluorescence consumption, selenite substrate; also: nearly all actives have a fitted effect of over 65% in size
Target sequence (O89049 whole entry, looked up): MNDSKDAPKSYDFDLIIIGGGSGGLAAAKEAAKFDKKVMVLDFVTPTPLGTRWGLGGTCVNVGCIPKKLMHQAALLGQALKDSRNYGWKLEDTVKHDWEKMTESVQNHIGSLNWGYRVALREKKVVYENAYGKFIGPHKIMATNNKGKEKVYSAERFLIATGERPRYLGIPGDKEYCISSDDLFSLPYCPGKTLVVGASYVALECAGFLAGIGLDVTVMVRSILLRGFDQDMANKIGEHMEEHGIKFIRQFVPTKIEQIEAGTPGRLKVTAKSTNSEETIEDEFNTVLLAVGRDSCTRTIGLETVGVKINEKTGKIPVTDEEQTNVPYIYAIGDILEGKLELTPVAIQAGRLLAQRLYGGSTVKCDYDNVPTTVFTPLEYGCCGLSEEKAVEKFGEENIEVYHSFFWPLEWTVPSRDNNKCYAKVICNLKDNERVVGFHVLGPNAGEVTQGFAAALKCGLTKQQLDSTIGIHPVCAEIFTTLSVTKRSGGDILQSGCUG
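Rat TrxR1 (90 nM in the dispensed reagent) was pre-reduced with 400 uM NADPH for 5 min at room temperature, then incubated with compound for 15 min. After 400 uM selenite was added, NADPH fluorescence (Ex 340/Em 450 nm) was followed for 8 min.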
VDR inhibitor: vitamin D3 receptor (human) inhibition; P11473; hit rate 0.93% among 400,000; VDR-SRC2-3 peptide fluorescence polarization, 2 h; Potency, µM, usual class: inhibitors; AID 504847
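VDR–SRC2-3 interaction, FP format. Cmpds 23 nl via pintool, brief spin, 2 h ambient incubation.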
Sfp PPTase inh: inhibitors of Bacillus subtilis Sfp phosphopantetheinyl transferase. Q9F4F7. Biochemical Sfp PPTase activity, qHTS. Potency, µM, usual class: inhibitors. hit rate 3.5% among 310,000. AID 1490;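 also: the enzyme is Sfp with the accession as filed and its product quenches rhodamine fluorescence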
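Compounds were incubated with enzyme (final 15 nM) for 15 min at room temperature before substrate addition started the reaction. Fluorescence at 525 nm excitation, 598 nm emission was recorded immediately and after 30 minutes.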
TrxR1 substrate: is turned over as a substrate by rat TrxR1. O89049. purified TrxR1 substrate turnover, NADPH consumption readout. Potency, µM (top dose mostly 114 µM). hit rate 0.01% among 390,000. AID 588456; also: nearly all actives have a fitted effect of over 50% in size
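Rat TrxR1, dispensed at 90 nM, was prereduced with 400 uM NADPH (final) for 5 min at ~22 deg C, then incubated with compound 15 min before 400 uM selenite. A first-read NADPH fluorescence drop versus no-compound background flagged substrates.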
A number is an active result; i = inactive; ? = inconclusive; nt = no result shown; ! = not active in a repeat; [ ] = remark or other dose. Calls follow the shape of the dose curve; as a rule, active = well fitted curve in the direction sought with a large enough effect; inconclusive = small, poorly fitted or top-dose-only effect, or another doubt; inactive = no such curve, though single readings can be large; an effect the other way counts as inactive or inconclusive.

SMILES	PLK1 PBD block	IDH1 R132H inh	rTrxR1 inhibitor	VDR inhibitor	Sfp PPTase inh	TrxR1 substrate
CC1=NCCc2c1[nH]c1cc(O)ccc21	1.19µM	i	i	i	79.4µM!	i
Oc1ccc(/C=N/NP(=S)(c2ccccc2)c2ccccc2)c(O)c1O	10.6µM	i	?	i	39.8µM	i
CCOC(=O)c1c(C)n(Cc2ccccc2)c2ccc(O)cc12	i	i	i	i	50.1µM	i
COc1ccc(/C=C2/C(=O)NC(=O)N(c3ccccc3)C2=O)cc1CN1C(=O)c2ccccc2C1=O	5.97µM	i	25.1µM	79.4µM	50.1µM	i
C[C@@]12C=CC(=O)C=C1CCC1C2CC[C@]2(C)C(=O)CCC12 (stereo not given in full)	nt	nt	nt	i	i	nt
c1ccc2c(c1)c1cc[n+]2CCCCC[n+]2ccc(c3ccccc32)NCCCCCN1	nt	nt	nt	i	i	nt
CCN1CCN(CC(=O)c2c(C)n(Cc3ccccc3)c3ccc(OC)cc23)CC1	21.2µM	i	?	?	i	i
CCOC(=O)c1sc(/N=C/c2c(O)n(-c3ccccc3)c(=O)[nH]c2=O)c(C#N)c1C	?	i	?	?	50µM	i
O[C@@H](Cc1ccncc1)C(Cl)(Cl)Cl	nt	nt	nt	i	i	nt
Cc1ccc(S(=O)(=O)NN)c(C)c1N1CCCC1=O	?	i	i	i	56µM	i
CN1C(=O)C(=Cc2ccccc2OCCOc2ccc([N+](=O)[O-])cc2)C(=O)N(C)C1=O	2.99µM	i	?	?	70.8µM	i
CC(C)CS(=O)(=O)C1=NN2C(=N)/C(=C\c3ccc(OC(=O)c4ccco4)cc3)C(=O)N=C2S1	21.2µM	i	?	?	i	i
CC1(C)C(O)CC(O)[C@]2(C)C1CC(=O)[C@]1(C)C2CC[C@@]2(C)C(c3ccoc3)OC(=O)C3OC321 (stereo not given in full)	nt	nt	nt	i	i	nt
Cc1cc(OC(=O)N(C)C)n(-c2ccccc2)n1	i	i	i	i	i	i
NC(N)=NCCC[C@H](N)C(=O)O	nt	nt	i	i	?	i
CCn1cc(C=C2C(=O)N(C)C(=O)N(C)C2=O)c2ccccc21	i	i	i	i	i	i
CCN(CC)c1ccc(/C=C2\C(=O)NC(=S)N(C)C2=O)o1	i	i	i	i	i	i
Cc1ccc(CC2C(=O)N(C)C(=O)N(C)C2=O)s1	26.7µM	i	?	?	35.5µM	i
O=C(NC1CCCCC1)Oc1cc2oc(=O)sc2cc1Cl	2.67µM	i	?	31.6µM	3.55µM	i
NS(=O)(=O)c1ccc(N=Cc2c(O)n(-c3ccccc3)c(=O)[nH]c2=O)cc1	i	i	i	i	i	i
COc1cc(/C=C2/C(=O)NC(=O)N(c3ccccc3)C2=O)ccc1O	8.44µM	i	44.7µM	i	8.91µM	i
C#Cc1cccc2c1c(C(=O)c1ccc(Cn3c(C)nc4cnccc43)c(F)c1)cn2C(=O)N(C)C	nt	nt	nt	i	i	nt
O=C(NCc1ccccc1)c1cccc(Nc2nc3ccccc3n3nnnc23)c1	nt	i	i	i	nt	i
COc1ccc(CN2C(=O)NC(=O)/C(=C\c3cc(OC)c(OC)c(OC)c3)C2=O)cc1	8.4µM	i	?	50µM	i	i
COCCN1C(=O)NC(=O)/C(=C\c2ccc(F)cc2)C1=O	13µM	i	i	i	?	i
SMILES	PLK1 PBD block	IDH1 R132H inh	rTrxR1 inhibitor	VDR inhibitor	Sfp PPTase inh	TrxR1 substrate
COc1ccc2c(c1)CC1(CN2C)C(=O)NC(=O)N(CCc2ccccc2)C1=O (stereo not given)	i	i	?	?	i	i
CCCCCCCCCCCCOCCOCCOCCOCCOCCOCCOCCOCCOCCO	nt	nt	nt	i	71µM	nt
CC(C)Oc1ccc(CNC(=O)Oc2ccccc2)cc1	?	i	i	i	i	i
CC(C)(C)[C@]1(O)C[C@@H]2OC(=O)CC23C(=O)O[C@@H]2OC(=O)[C@H](O)C231 (stereo not given in full)	nt	nt	nt	i	i	nt
C/C(O)=C(/C#N)C(=O)Nc1cc(Br)ccc1Br	nt	nt	nt	i	i	nt
O=C1/C(=C/c2cccnc2)N2CCC1CC2	i	i	i	i	i	i
COc1ccc(-n2c(/C=C/c3ccc(O)c(OC)c3)nc3ccccc3c2=O)cc1	i	i	i	i	i	i
Cc1cc(/C=C2/C(=O)NC(=O)N(Cc3ccco3)C2=O)c(C)n1-c1ccccc1	?	i	i	i	i	i
Cc1cc(C)cc(-n2c(C)cc(/C=C3\C(=O)NC(=O)N(C)C3=O)c2C)c1	?	i	i	i	i	i
C/C(=C\[C@@H](N)C(=O)O)CP(=O)(O)O	nt	nt	nt	i	i	nt
CCOc1ccc(-n2c(O)c(C=Nc3ccc(N(CC)CC)cc3)c(=O)[nH]c2=O)cc1	?	i	i	i	?	i
CC12CCC3c4ccc(OC(=O)N(CCCl)CCCl)cc4CCC3C1CCC2O (stereo not given)	i	i	i[11.4 µM]	i	nt	i

Screens (PubChem)
